Test results taken from PubChem BioAssay AID1159580 (chemical genetic matrix, 2015).
The whole screen tested about 5,500 compounds, of which about 2,000 (36%) were called active. Not shown: some 18% with an inconclusive outcome. Rule as the data show it: active = normalized growth mostly below about 0.91 (no sharp cut-off); inconclusive = no clear call, values can overlap the other calls; inactive = mostly above about 0.92. This is one part of the list.

Test: chemical genetic growth profiling, strain panel (AID 1159580);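 also: tested at 20 µM; growth read once vehicle control cultures reached saturation at 30 °C; 1 = growth at the plate median or of vehicle wells; lower values mean less growth of the strain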
Details: growth OD
[1] = S. cerevisiae deletion strains, locus YHR030C, strain SLT2, active compounds read low
[2] = S. cerevisiae deletion strains, locus YHR079C, strain IRE1, active compounds read low
[3] = S. cerevisiae deletion strains, locus YJL095W, strain BCK1, active compounds read low
[4] = S. cerevisiae deletion strains, locus YJR066W, strain TOR1, active compounds read low
[5] = S. cerevisiae deletion strains, locus YLR113W, strain HOG1, active compounds read low
[6] = S. cerevisiae deletion strains, locus YNL183C, strain NPR1, active compounds read low
[7] = S. cerevisiae deletion strains, locus YOR231W, strain MKK1, active compounds read low
[8] = S. cerevisiae deletion strains, locus YPL256C, strain CLN2, active compounds read low
[9] = S. cerevisiae deletion strains, locus YDL101C, strain DUN1, active compounds read low
[10] = S. cerevisiae deletion strains, locus YAR019C, strain CDC15, active compounds read low
[11] = S. cerevisiae deletion strains, locus YBL105C, strain PKC1, active compounds read low
[12] = S. cerevisiae deletion strains, locus YBR135W, strain CKS1, active compounds read low
[13] = S. cerevisiae deletion strains, locus YBR136W, strain MEC1, active compounds read low
[14] = S. cerevisiae deletion strains, locus YBR160W, strain CDC28, active compounds read low
[15] = S. cerevisiae deletion strains, locus YDL017W, strain CDC7, active compounds read low
[16] = S. cerevisiae deletion strains, locus YDL028C, strain MPS1, active compounds read low
[17] = S. cerevisiae deletion strains, locus YDL108W, strain KIN28, active compounds read low
[18] = S. cerevisiae deletion strains, locus YDL132W, strain cdc53, active compounds read low
[19] = S. cerevisiae deletion strains, locus YDL214C, strain PRR2, active compounds read low
[20] = S. cerevisiae deletion strains, locus YDR052C, strain DBF4, active compounds read low
[21] = S. cerevisiae deletion strains, locus YDR054C, strain cdc34, active compounds read low
[22] = S. cerevisiae deletion strains, locus YDR226W, strain ADK1, active compounds read low
[23] = S. cerevisiae deletion strains, locus YDR477W, strain SNF1, active compounds read low
[24] = S. cerevisiae deletion strains, locus YER123W, strain YCK3, active compounds read low
[25] = S. cerevisiae deletion strains, locus YER133W, strain GLC7, active compounds read low
[26] = S. cerevisiae deletion strains, locus YFL009W, strain cdc4, active compounds read low
[27] = S. cerevisiae deletion strains, locus YFL029C, strain CAK1, active compounds read low
[28] = S. cerevisiae deletion strains, locus YFR003C, strain YPI1, active compounds read low
[29] = S. cerevisiae deletion strains, locus YFR019W, strain FAB1, active compounds read low
[30] = S. cerevisiae deletion strains, locus YFR028C, strain CDC14, active compounds read low
[31] = S. cerevisiae deletion strains, locus YGR040W, strain KSS1, active compounds read low
[32] = S. cerevisiae deletion strains, locus YGR052W, strain FMP48, active compounds read low
[33] = S. cerevisiae deletion strains, locus YGR092W, strain DBF2, active compounds read low
[34] = S. cerevisiae deletion strains, locus YHR082C, strain KSP1, active compounds read low
[35] = S. cerevisiae deletion strains, locus YHR205W, strain SCH9, active compounds read low
[36] = S. cerevisiae deletion strains, locus YIL147C, strain SLN1, active compounds read low
[37] = S. cerevisiae deletion strains, locus YJL128C, strain PBS2, active compounds read low
[38] = S. cerevisiae deletion strains, locus YJL157C, strain FAR1, active compounds read low
[39] = S. cerevisiae deletion strains, locus YJR016C, strain ILV3, active compounds read low
[40] = S. cerevisiae deletion strains, locus YJR066W, strain TOR1 (second series), active compounds read low
[41] = S. cerevisiae deletion strains, locus YKL048C, strain ELM1, active compounds read low
[42] = S. cerevisiae deletion strains, locus YKL067W, strain YNK1, active compounds read low
[43] = S. cerevisiae deletion strains, locus YKL101W, strain HSL1, active compounds read low
[44] = S. cerevisiae deletion strains, locus YKL193C, strain SDS22, active compounds read low
[45] = S. cerevisiae deletion strains, locus YKL203C, strain TOR2, active compounds read low
[46] = S. cerevisiae deletion strains, locus YLR133W, strain CKI1, active compounds read low
[47] = S. cerevisiae deletion strains, locus YLR403W, strain SFP1, active compounds read low
[48] = S. cerevisiae deletion strains, locus YML070W, strain DAK1, active compounds read low
[49] = S. cerevisiae deletion strains, locus YMR001C, strain CDC5, active compounds read low
[50] = S. cerevisiae deletion strains, locus YMR205C, strain PFK2 (second series), active compounds read low
[51] = S. cerevisiae deletion strains, locus YMR277W, strain FCP1, active compounds read low
[52] = S. cerevisiae deletion strains, locus YNL006W, strain LST8, active compounds read low
[53] = S. cerevisiae deletion strains, locus YNL020C, strain ARK1, active compounds read low
[54] = S. cerevisiae deletion strains, locus YNL161W, strain CBK1, active compounds read low
[55] = S. cerevisiae deletion strains, locus YNL207W, strain RIO2, active compounds read low
[56] = S. cerevisiae deletion strains, locus YNL222W, strain SSU72, active compounds read low
[57] = S. cerevisiae deletion strains, locus YNL307C, strain MCK1 (second series), active compounds read low
[58] = S. cerevisiae deletion strains, locus YOL078W, strain AVO1, active compounds read low
[59] = S. cerevisiae deletion strains, locus YOL136C, strain PFK27, active compounds read low
[60] = S. cerevisiae deletion strains, locus YOR061W, strain CKA2, active compounds read low
[61] = S. cerevisiae deletion strains, locus YOR119C, strain RIO1, active compounds read low
[62] = S. cerevisiae deletion strains, locus YOR329C, strain SCD5, active compounds read low
[63] = S. cerevisiae deletion strains, locus YPL031C, strain PHO85, active compounds read low
[64] = S. cerevisiae deletion strains, locus YPL153C, strain RAD53, active compounds read low
[65] = S. cerevisiae deletion strains, locus YPL204W, strain HRR25, active compounds read low
[66] = S. cerevisiae deletion strains, locus YPL209C, strain IPL1, active compounds read low
[67] = S. cerevisiae deletion strains, locus YPR025C, strain CCL1, active compounds read low
[68] = S. cerevisiae deletion strains, locus YPR106W, strain ISR1, active compounds read low
[69] = S. cerevisiae deletion strains, locus YPR111W, strain DBF20, active compounds read low
[70] = S. cerevisiae deletion strains, strain NNK1, active compounds read low
[71] = S. cerevisiae deletion strains, strain TSCII, active compounds read low

Measured: normalized growth

CC(N)C12CC3CC(CC(C3)C1)C2 (stereo unspecified)
inactive: [1] 0.992 | [2] 0.977 | [3] 0.989 | [4] 0.935 | [5] 1.02 | [6] 0.944 | [7] 1.01 | [8] 0.979

CCOC(=O)N/N=C\c1ccccc1OCC
inactive: S. cerevisiae deletion strains, locus YAL013W, strain DEP1, active compounds read low 1.02 | S. cerevisiae deletion strains, locus YBR229C, strain ROT2, active compounds read low 0.998 | S. cerevisiae deletion strains, locus YCL061C, strain MRC1, active compounds read low 1.02 | [9] 1.01 | S. cerevisiae deletion strains, locus YDL134C, strain PPH21, active compounds read low 1.02 | S. cerevisiae deletion strains, locus YDR150W, strain NUM1, active compounds read low 0.923 | S. cerevisiae deletion strains, locus YEL061C, strain CIN8, active compounds read low 1.02 | S. cerevisiae deletion strains, locus YGR078C, strain PAC10, active compounds read low 1 | S. cerevisiae deletion strains, locus YGR229C, strain SMI1, active compounds read low 1.01 | [1] 1.02 | S. cerevisiae deletion strains, locus YHR087W, strain rtc3, active compounds read low 0.992 | S. cerevisiae deletion strains, locus YJR043C, strain POL32, active compounds read low 1.02 | S. cerevisiae deletion strains, locus YJR075W, strain HOC1, active compounds read low 0.985 | S. cerevisiae deletion strains, locus YKL190W, strain CNB1, active compounds read low 1 | S. cerevisiae deletion strains, locus YLR039C, strain RIC1, active compounds read low 0.931 | S. cerevisiae deletion strains, locus YLR058C, strain SHM2 (second series), active compounds read low 0.995 | S. cerevisiae deletion strains, locus YLR085C, strain ARP6, active compounds read low 1.04 | S. cerevisiae deletion strains, locus YLR262C, strain YPT6, active compounds read low 0.917 | S. cerevisiae deletion strains, locus YML094W, strain GIM5, active compounds read low 1.02 | S. cerevisiae deletion strains, locus YMR219W, strain ESC1, active compounds read low 0.997 | S. cerevisiae deletion strains, locus YMR263W, strain SAP30, active compounds read low 1.03 | S. cerevisiae deletion strains, locus YNL128W, strain TEP1, active compounds read low 1.01 | S. cerevisiae deletion strains, locus YNL153C, strain GIM3, active compounds read low 1.02 | S. cerevisiae deletion strains, locus YNL298W, strain CLA4 (second series), active compounds read low 1.03 | S. cerevisiae deletion strains, locus YNL322C, strain KRE1, active compounds read low 1 | S. cerevisiae deletion strains, locus YNR030W, strain Alg12, active compounds read low 1.02 | S. cerevisiae deletion strains, locus YOL006C, strain TOP1, active compounds read low 1.06 | S. cerevisiae deletion strains, locus YPL055C, strain LGE1, active compounds read low 0.98 | S. cerevisiae deletion strains, locus YPL241C, strain CIN2, active compounds read low 1.02 | S. cerevisiae deletion strains, locus YPR135W, strain CTF4, active compounds read low 1.03 | S. cerevisiae strains, strain wild type, active compounds read low 1.01

CCOC(=O)N/N=C\c1cc(Cl)cc(Cl)c1O
active: [33] 0.251 | [1] 0.512 | [4] 0.473 | [41] 0.72 | [5] 0.67 | [46] 0.727 | [47] 0.425 | [50] 0.714 | [53] 0.679 | [6] 0.556 | [57] 0.621 | [60] 0.471 | [64] 0.67 | [8] 0.641
inactive: [10] 0.948 | [11] 0.95 | [12] 0.928 | [13] 0.951 | [14] 0.938 | [15] 0.941 | [16] 0.942 | [9] 0.95 | [17] 0.935 | [18] 0.914 | [19] 0.824 | [20] 0.946 | [21] 0.928 | [22] 0.926 | [23] 0.741 | [24] 0.765 | [25] 0.828 | [26] 0.94 | [27] 0.931 | [28] 0.942 | [29] 0.87 | [30] 0.938 | [31] 0.737 | [32] 0.665 | [2] 0.626 | [34] 0.655 | [35] 0.586 | [36] 0.943 | [3] 0.535 | [37] 0.877 | [38] 0.785 | [39] 0.935 | [40] 0.743 | [42] 0.814 | [43] 0.74 | [44] 0.932 | [45] 0.756 | [48] 0.789 | [49] 0.948 | [51] 0.936 | [52] 0.956 | [54] 0.947 | [55] 0.931 | [56] 0.934 | [58] 0.94 | [59] 0.784 | [61] 0.729 | [7] 0.69 | [62] 0.943 | [63] 0.747 | [65] 0.706 | [66] 0.944 | [67] 0.934 | [68] 0.918 | [69] 0.92 | [70] 0.92 | [71] 0.952

CC(C)(C)C(=O)NC(=S)N/N=C\c1cc(Cl)cc(Cl)c1O
active: [19] 0.333 | [23] 0.566 | [24] 0.167 | [25] 0.48 | [29] 0.365 | [31] 0.546 | [32] 0.346 | [33] 0.165 | [1] 0.278 | [2] 0.144 | [34] 0.277 | [35] 0.248 | [3] 0.2 | [38] 0.215 | [40] 0.149 | [4] 0.182 | [41] 0.439 | [42] 0.286 | [43] 0.237 | [45] 0.332 | [5] 0.245 | [46] 0.224 | [47] 0.35 | [48] 0.285 | [50] 0.221 | [53] 0.19 | [6] 0.269 | [57] 0.18 | [59] 0.242 | [60] 0.245 | [61] 0.547 | [7] 0.173 | [63] 0.498 | [64] 0.27 | [65] 0.249 | [8] 0.285 | [71] 0.768
inactive: [10] 0.924 | [11] 0.937 | [12] 0.907 | [13] 0.936 | [14] 0.94 | [15] 0.94 | [16] 0.927 | [9] 0.949 | [17] 0.936 | [18] 0.961 | [20] 0.945 | [21] 0.918 | [22] 0.958 | [26] 0.924 | [27] 0.923 | [28] 0.947 | [30] 0.938 | [36] 0.933 | [37] 0.974 | [39] 0.922 | [44] 0.921 | [49] 0.919 | [51] 0.926 | [52] 0.924 | [54] 0.932 | [55] 0.953 | [56] 0.926 | [58] 0.916 | [62] 0.949 | [66] 0.93 | [67] 0.928 | [68] 0.969 | [69] 0.954 | [70] 0.958
